Source: the supplement of paper PMC11732987, “Enantioselective OTUD7B fragment discovery through chemoproteomics screening and high-throughput optimisation” (Communications Chemistry, 2025)

Legend:
Assay in all cases: log2 ratio of Biotin-Ahx-Ub-VS probe labelling (fragment/DMSO); higher = less target engagement (more negative = stronger competition), active = hit call of the paper (q ≤ 0.05, log2 ratio ≤ -1)
Settings in all cases: compound concentration: 200 uM; treatment time: 3 h
[1] = target: T1, OTUD6B (UniProt Q8N6M0)
T1 sequence (whole entry): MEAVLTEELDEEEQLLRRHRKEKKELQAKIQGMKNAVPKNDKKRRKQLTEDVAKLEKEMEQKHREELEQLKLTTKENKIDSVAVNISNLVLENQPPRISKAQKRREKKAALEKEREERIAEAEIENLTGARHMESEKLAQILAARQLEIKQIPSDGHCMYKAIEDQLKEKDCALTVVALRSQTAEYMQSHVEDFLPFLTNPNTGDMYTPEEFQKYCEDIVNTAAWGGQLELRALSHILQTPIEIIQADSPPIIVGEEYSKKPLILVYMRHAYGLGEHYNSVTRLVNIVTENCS
Outline: (§1)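 HEK293T lysate, 495 µg per sample in Tris/CHAPS/IGEPAL buffer with protease inhibitors, was treated in triplicate with fragment at 200 µM or vehicle for 3 h and then with Biotin-Ahx-Ub-VS at 0.5 µM final for 1 h. Labelled DUBs were NeutrAvidin-enriched, digested with LysC and trypsin, and run by diaPASEF LC-MS/MS. Spectronaut label-free quantities were global-median-normalised, and values are average log2 fragment/vehicle ratios by unpaired t-test on proteins with ≥2 unique peptides.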

[2] = target: T2, OTUD7B (UniProt Q6GQQ9)
T2 sequence (whole entry): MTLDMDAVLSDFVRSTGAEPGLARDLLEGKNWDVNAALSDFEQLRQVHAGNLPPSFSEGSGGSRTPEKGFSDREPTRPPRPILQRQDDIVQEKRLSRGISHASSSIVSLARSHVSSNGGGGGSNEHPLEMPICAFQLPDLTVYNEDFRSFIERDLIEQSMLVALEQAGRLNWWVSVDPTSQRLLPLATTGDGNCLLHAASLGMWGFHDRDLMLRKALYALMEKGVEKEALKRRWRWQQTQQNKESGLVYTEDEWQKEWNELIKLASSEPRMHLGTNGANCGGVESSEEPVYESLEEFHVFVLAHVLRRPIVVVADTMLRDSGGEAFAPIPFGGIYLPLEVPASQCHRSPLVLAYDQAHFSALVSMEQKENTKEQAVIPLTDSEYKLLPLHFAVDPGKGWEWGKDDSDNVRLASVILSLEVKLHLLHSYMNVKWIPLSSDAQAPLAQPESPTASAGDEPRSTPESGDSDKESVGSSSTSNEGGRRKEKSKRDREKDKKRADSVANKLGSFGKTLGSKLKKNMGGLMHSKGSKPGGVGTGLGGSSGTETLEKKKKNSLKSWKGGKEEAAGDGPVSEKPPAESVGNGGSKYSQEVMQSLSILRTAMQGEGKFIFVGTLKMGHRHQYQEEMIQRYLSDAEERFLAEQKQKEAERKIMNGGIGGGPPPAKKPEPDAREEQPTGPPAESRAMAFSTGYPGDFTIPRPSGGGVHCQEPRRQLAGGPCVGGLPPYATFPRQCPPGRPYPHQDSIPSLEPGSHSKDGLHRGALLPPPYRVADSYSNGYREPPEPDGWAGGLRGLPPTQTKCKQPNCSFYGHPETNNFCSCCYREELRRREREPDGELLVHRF
Outline: as §1

[3] = target: PRPF8 (UniProt Q6P2Q9)
Outline: as §1

[4] = target: T3, PSMD7 (UniProt P51665)
T3 sequence (whole entry): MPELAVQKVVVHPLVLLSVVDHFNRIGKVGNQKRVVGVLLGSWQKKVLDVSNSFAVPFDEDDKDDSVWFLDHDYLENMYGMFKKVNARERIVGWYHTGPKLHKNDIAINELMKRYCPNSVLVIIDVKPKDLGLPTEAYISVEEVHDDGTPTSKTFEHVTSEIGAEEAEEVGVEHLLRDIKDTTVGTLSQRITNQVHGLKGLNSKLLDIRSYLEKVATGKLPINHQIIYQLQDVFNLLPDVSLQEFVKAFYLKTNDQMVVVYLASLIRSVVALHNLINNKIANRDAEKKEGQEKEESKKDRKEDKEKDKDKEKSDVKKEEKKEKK
Outline: as §1

[5] = target: UCHL1 (UniProt P09936)
Chain of UCHL1 (P09936 whole entry, looked up): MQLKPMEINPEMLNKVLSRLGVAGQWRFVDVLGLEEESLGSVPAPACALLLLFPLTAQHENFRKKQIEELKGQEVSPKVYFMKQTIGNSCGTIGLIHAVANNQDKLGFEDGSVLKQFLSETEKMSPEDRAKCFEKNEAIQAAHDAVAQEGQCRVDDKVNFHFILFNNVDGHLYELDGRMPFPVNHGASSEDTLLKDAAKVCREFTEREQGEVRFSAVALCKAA
Outline: as §1

[6] = target: T4, UCHL3 (UniProt P15374)
T4 sequence (whole entry): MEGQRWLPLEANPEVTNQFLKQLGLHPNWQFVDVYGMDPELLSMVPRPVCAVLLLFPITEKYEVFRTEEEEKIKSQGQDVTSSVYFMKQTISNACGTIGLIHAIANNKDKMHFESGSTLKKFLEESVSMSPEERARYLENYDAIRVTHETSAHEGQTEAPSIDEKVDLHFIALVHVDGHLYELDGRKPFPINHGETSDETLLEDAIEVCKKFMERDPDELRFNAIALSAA
Outline: as §1

[7] = target: T5, UCHL5 (UniProt Q9Y5K5)
T5 sequence (whole entry): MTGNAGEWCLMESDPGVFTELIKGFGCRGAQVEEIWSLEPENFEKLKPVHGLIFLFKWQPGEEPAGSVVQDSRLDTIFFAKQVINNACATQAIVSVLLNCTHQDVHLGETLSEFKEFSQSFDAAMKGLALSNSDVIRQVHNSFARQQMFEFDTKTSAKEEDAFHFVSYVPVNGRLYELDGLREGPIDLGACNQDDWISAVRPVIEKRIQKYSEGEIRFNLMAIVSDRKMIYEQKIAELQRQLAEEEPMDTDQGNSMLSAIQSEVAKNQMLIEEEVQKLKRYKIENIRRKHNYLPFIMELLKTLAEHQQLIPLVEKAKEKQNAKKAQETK
Outline: as §1

[8] = target: USP10 (UniProt Q14694)
Chain of USP10 (Q14694 whole entry): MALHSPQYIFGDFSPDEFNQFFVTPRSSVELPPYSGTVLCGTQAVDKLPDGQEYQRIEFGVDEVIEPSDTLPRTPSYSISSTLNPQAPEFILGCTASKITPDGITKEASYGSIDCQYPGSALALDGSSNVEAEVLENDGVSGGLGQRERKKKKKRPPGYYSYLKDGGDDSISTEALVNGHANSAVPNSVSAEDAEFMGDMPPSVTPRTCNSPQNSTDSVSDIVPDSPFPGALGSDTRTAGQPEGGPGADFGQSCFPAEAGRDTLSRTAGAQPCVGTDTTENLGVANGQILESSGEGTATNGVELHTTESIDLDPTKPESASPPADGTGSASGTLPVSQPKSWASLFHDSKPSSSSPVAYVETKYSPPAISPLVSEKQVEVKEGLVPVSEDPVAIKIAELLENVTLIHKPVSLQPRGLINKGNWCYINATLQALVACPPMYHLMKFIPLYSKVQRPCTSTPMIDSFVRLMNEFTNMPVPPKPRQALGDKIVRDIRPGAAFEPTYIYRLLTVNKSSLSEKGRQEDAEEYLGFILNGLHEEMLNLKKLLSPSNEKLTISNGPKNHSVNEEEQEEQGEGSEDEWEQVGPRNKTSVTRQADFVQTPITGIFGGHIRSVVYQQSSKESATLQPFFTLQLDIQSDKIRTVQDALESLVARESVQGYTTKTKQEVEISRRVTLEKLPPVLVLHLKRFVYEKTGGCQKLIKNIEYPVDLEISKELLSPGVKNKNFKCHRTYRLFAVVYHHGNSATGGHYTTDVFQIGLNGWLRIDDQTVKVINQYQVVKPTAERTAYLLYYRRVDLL
Outline: as §1

[9] = target: T6, USP15 (UniProt Q9Y4E8)
T6 sequence (whole entry): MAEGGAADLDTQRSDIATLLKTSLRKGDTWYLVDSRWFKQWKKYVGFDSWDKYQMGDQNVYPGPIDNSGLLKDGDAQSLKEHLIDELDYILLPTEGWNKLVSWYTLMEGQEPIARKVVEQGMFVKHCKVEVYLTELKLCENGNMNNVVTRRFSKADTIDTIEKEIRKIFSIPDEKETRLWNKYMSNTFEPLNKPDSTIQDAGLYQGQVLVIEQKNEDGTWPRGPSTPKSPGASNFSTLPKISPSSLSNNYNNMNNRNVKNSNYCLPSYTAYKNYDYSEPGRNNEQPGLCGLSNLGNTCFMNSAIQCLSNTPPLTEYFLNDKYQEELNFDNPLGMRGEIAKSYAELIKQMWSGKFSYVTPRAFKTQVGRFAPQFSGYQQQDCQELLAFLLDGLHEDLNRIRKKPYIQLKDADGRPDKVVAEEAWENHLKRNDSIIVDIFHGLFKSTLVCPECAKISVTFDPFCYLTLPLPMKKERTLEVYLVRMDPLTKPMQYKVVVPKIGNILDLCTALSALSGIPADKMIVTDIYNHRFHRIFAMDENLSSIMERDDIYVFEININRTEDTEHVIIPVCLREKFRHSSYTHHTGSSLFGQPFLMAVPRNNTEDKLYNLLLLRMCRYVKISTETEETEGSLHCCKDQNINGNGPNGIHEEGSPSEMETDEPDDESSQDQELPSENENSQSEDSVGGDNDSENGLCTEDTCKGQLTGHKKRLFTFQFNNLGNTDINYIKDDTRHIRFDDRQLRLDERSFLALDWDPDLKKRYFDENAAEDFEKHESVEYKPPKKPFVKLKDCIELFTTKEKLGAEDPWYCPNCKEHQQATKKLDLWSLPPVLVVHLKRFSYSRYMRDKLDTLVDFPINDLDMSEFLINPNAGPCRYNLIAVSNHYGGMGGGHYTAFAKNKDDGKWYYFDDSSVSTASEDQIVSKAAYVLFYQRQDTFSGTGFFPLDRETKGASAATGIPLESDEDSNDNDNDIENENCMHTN
Outline: as §1

[10] = target: USP16 (UniProt Q9Y5T5)
Chain of USP16 (Q9Y5T5 whole entry, looked up): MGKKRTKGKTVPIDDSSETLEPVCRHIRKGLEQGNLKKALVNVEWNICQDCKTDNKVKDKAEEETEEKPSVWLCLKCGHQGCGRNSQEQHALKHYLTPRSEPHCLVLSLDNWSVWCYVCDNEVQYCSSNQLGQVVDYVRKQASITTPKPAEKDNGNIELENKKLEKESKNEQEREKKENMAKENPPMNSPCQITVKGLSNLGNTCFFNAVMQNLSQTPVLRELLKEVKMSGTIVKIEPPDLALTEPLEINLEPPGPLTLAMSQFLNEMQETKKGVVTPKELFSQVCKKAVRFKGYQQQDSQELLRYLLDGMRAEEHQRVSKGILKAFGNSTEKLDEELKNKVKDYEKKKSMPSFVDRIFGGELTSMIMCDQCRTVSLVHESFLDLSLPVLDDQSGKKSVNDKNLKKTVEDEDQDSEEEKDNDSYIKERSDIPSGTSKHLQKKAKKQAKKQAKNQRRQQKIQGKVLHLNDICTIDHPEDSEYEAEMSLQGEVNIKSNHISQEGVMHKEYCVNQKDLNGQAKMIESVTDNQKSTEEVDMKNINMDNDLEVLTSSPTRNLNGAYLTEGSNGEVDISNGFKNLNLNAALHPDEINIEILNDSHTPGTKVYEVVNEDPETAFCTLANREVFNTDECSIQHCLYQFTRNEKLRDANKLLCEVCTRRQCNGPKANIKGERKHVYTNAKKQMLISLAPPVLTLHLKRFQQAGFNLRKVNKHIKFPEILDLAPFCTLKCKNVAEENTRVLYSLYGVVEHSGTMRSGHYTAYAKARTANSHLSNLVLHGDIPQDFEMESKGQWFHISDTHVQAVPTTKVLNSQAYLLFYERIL
Outline: as §1

Measured: log2 ratio of Biotin-Ahx-Ub-VS probe labelling

Cl.Cn1cnc2cc(CNC(=O)CCl)ccc21
inactive: [1] -0.108 | [2] -0.399 | [3] 0.126 | [4] -0.0706 | [6] 0.249 | [7] 0.000192 | [8] -0.194 | [9] -0.333 | [10] -0.459
active: [5] -1.72
